Potency and affinity values are given separately.
Tested on: Staphylococcus aureus
Conditions: Concentration 20 uM; ASSAY_TEST Inhibition of Bacterial Growth; detection method Absorption (OD600); MEDIA CAMHB; plate type 384well; NBS; CORNING #3640; time 18 hr

Compared with `CC(C)NCC(=O)Nc1cccc(C(=O)Nc2cccc(C(F)(F)F)c2)c1`, `CCC(NC(=O)c1ccccc1NC(=O)c1ccc(C)cc1)C(=O)OC` (stereo not given) is higher in Inhibition: 3.81% for the first, 17.84% for the second.

First: CCN(CC)S(=O)(=O)c1ccc(Cl)c(C(=O)Nc2ccc3nc(C)sc3c2)c1
Second: Cc1ccc(NC(=O)c2cc(S(=O)(=O)NC(C)(C)C)ccc2C)nc1
The Inhibition of the first is lower: 2.16% for the first, 21% for the second.

Compared with `COC(=O)c1c(NC(=O)c2cc3ccccc3oc2=O)sc2c1CCN(Cc1ccccc1)C2`, `O=C(N[C@H](Cc1ccccc1)C(=O)Nc1ccccc1N1CCOCC1)c1cccs1` is lower in Inhibition: 19.04% for the first, 14.16% for the second.

Going from `Cl.O=C(Nc1ccc(N2CCNCC2)nc1)c1oc(-c2ccccc2)nc1C(F)(F)F` to `Cc1cnc(N2CCN[C@@H](Cc3ccccc3)C2)nc1Oc1ccc(-n2ccnc2)cc1.Cl`, the Inhibition falls from 15.48% to 11.48%.

Compared with `CN1CCC(c2cc(-c3ccncc3)c(-c3ccc(F)cc3)[nH]2)CC1`, `CC1CCCCN1C(=O)NCCc1coc(-c2ccc(F)cc2)n1` (stereo not given) is higher in Inhibition: -0.65% for the first, 23.75% for the second.

Compared with `CCc1ccccc1-n1c(C)cn2c3c(=O)n(C(C(=O)OC)C(C)C)c(=O)n(C)c3nc12` (stereo not given), `Cc1cc(OCC(=O)Nc2ccc(C(C)C)cc2)n(C)c(=O)c1C#N` is higher in Inhibition: 5.27% for the first, 7.07% for the second.

First: COc1ccc(-c2cnc3cnc(-c4cccc(OC(C)C)c4)cn23)cc1
Second: CCOc1ccc(-c2nc(NC(=O)CS(=O)(=O)c3ccccc3)sc2C)cc1
The Inhibition of the first is higher: 6.79% for the first, 3.82% for the second.

Compared with `c1ccc(-c2cc(N3CCCCC3)c3ccccc3n2)nc1`, `Nc1ncnc2c1c(Cc1cccc3ccccc13)nn2CC1CCNCC1` is lower in Inhibition: 9.48% for the first, -11.63% for the second.

Compared with `COc1cc(C2=NCCN2)ccc1-n1cc(-c2cccc(C3=NCCN3)c2)nn1.O=CO.O=CO`, `COc1ccc(C2=NN(C3CCCCCC3)C(=O)C2(C)C)cc1OCCCCOc1ccc(-c2nn[nH]n2)cc1` is higher in Inhibition: 1.49% for the first, 39.77% for the second.

Compared with `O=C(NCc1ccoc1)N1CCN(Cc2ccc3c(c2)OCO3)CC1`, `Cc1cc(C(=O)Nc2cnn(Cc3ccc(Cl)cc3Cl)c2)no1` is lower in Inhibition: 17.61% for the first, 4.82% for the second.

Going from `CC1(C)Cc2c(c(N3CCOCC3)nc3snc(Br)c23)CO1` to `CC1(COc2ccc(N3CCC(Oc4ccc(OC(F)(F)F)cc4)CC3)cc2)Cn2cc([N+](=O)[O-])nc2O1` (stereo not given), the Inhibition falls from 19.87% to 13.25%.

First: CN(C(=O)c1cc2c(-c3cncnc3)cccc2[nH]1)c1ccccc1
Second: CS(=O)(=O)c1ccccc1C(=O)N(Cc1ccccc1)c1ccccc1
The Inhibition of the first is lower: 12.46% for the first, 14.37% for the second.

First: O=C(NCc1cc(Cl)cc(Cl)c1)c1c(C(F)(F)F)nc2ccccn12
Second: COc1ccc(Cl)cc1NC(=O)CN(C)C(=O)c1cnn(-c2ccccc2)n1
The Inhibition of the first is higher: 22.39% for the first, 8.96% for the second.

Going from `Cc1cc(O)nc(-n2nc(C)cc2C)n1` to `Cc1cc(C)nc(-n2nc(C)cc2Nc2ccccc2)n1`, the Inhibition rises from 9.17% to 9.46%.

First: CCOC(=O)c1cc(-c2csc(Nc3c(C)cc(C)cc3C)n2)on1
Second: CCOC(=O)c1c(NC(=O)c2c(F)c(F)c(F)c(F)c2F)sc(C(N)=O)c1C
The Inhibition of the first is lower: 5.55% for the first, 12.42% for the second.

First: Cc1nn(C)cc1C(C)Nc1nncc(-c2ccc(C(F)(F)F)cc2)n1 (stereo not given)
Second: Cl.Cl.Cl.NS(=O)(=O)c1cncc(-c2ccc3nccc(-c4cn[nH]c4)c3n2)c1
The Inhibition of the first is lower: 2.57% for the first, 9.83% for the second.

Compared with `Cc1ccc2[nH]c3c(NCCN(C)C)ncnc3c2c1`, `O=C(NC1=NCCS1)c1sc2cc(F)ccc2c1Cl` is lower in Inhibition: 20.13% for the first, 2.69% for the second.

`CC(=O)O.CC(=O)O.Nc1ncnc2c1ncn2[C@@H]1O[C@H](COS(=O)(=O)NC(=O)c2ccccc2O)[C@@H](O)[C@H]1O` gave an Inhibition of 15.68%.
